Assay outcomes: PubChem, The Scripps Research Institute Molecular Screening Center
SMARCA2 act: SMARCA2 (BRM) function activators, primary screen, cell-based, luminescence, high throughput | MG213 cells, MMTV-luciferase reporter, dexamethasone, overnight | activation, % at 9.1 µM | 370,000 compounds, 1% hits | AID 652017, 2013; in the data active = activation above about 7.8%;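 also: 0% = vehicle wells and 100% = reference activator wells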
proKLK7 act: proKLK7 zymogen activators, primary screen, biochemical, fluorescence intensity; purified proKLK7, EDANS-DABCYL substrate fluorescence; 100% is mature enzyme control, 0% vehicle; activation, % at 7 µM; 370,000 compounds, 0.9% hits; AID 652039, 2013;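 active = activation above the mean of all tested compounds plus 3 SD, computed per campaign excluding outliers beyond control limits, cut at about 13% in these data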
Target sequence (P49862 whole entry, looked up): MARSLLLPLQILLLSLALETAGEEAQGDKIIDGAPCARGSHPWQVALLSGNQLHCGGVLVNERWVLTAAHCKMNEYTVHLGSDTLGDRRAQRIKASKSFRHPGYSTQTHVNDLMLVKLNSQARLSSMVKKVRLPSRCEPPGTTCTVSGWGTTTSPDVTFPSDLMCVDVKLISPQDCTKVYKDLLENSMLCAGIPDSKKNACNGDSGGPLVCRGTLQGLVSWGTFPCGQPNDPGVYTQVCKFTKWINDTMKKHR
bovine MsrA act: bovine MsrA enzyme activators, primary screen, biochemical, absorbance, HTS; Methionine sulfoxide reductase A (Bos taurus); purified bovine MsrA, absorbance read-out; activation, % at 10.6 µM; 360,000 compounds, 0.3% hits; AID 602163, 2012; in the data active = activation above about 7.5%;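 also: 0% = vehicle and 100% = reference activator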
MsrA inhibitor: bovine MsrA enzyme inhibitors, primary screen, biochemical, absorbance, HTS; Methionine sulfoxide reductase A (Bos taurus); purified bovine MsrA, absorbance read-out; inhibition, % at 15.5 µM; 360,000 compounds, 0.75% hits; AID 651718, 2012; in the data active = inhibition above about 4.5%;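 also: 0% = vehicle wells with enzyme and 100% = reference inhibitor wells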
proKLK7 act conf: proKLK7 zymogen activators, confirmation, biochemical, fluorescence intensity, triplicate; shares compounds with proKLK7 act; purified proKLK7, EDANS-DABCYL substrate fluorescence; scaled: vehicle 0, mature enzyme 100; activation, % at 7 µM; 3,200 compounds, 68% hits;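 active = activation, as change over the incubation, above the mean of all tested compounds plus 3 SD, cut at about 13% in these data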
EDANS-DABCYL int: EDANS-DABCYL substrate optical interference, artefact control for kallikrein-7 zymogen activator project, biochemical, fluorescence intensity, high throughput. no enzyme, 4 h; solvent 0%, active enzyme control 100%. 3,200 compounds, 80% hits. shares compounds with proKLK7 act. activation, % at 7 µM;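 active = activation above the all-compound mean plus 3 SD, ignoring values outside control-based bounds, cut at about 4.8% in these data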;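 also: value is the 4 h activation minus the activation read at time zero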
EDANS interf: EDANS fluorescence interference in dose response, no enzyme; shares compounds with proKLK7 act; EDANS-DABCYL peptide fluorescence interference; EC50, µM; 250 compounds, 20% hits; AID 720493;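 active = compounds that raise the fluorescence signal in this interference counterscreen, with EC50 at or below 10 µM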;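 also: intact quenched peptide substrate alone read at 355 nm excitation and 520 nm emission; signal is fluorescence gain from T0 to T4 after four hours at room temperature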
Active calls of the source: *; . = no result given; ! = a repeat was not active. In the library only some 2.8% were active in any assay of this set; here they are far more common.

SMILES	SMARCA2 act	proKLK7 act	bovine MsrA act	MsrA inhibitor	proKLK7 act conf	EDANS-DABCYL int	others
Cc1ccc(CNC(=O)OC(C)(C)C)c(/C=C/S(=O)(=O)NCc2ccc(F)cc2)c1	0	0	.	.	.	.
COC(=O)c1ccc(C2C(C#N)=C(C)NC3=C2C(=O)CC(C)(C)C3)cc1 (stereo not given)	-1	36*	-1	1	43*	30*	EDANS interf=>70
COc1ccc(-c2cc3ccccc3oc2=O)cc1	2	8	-3	1	.	.
COc1cc(-c2ccc3oc(-c4cccc(C)c4)c(C#CC4(O)CCCCC4)c3c2)cc(OC)c1OC	-1	83*	-9	3	-9	2
CC(C)Oc1cc(F)ccc1-c1cc(C(=O)NCCc2ccncc2)[nH]n1	-3	1	-4	-1	.	.
COCCCNC(=O)c1cc2cc3cc(OC)ccc3nc2o1	3	23*	0	2	23*	29*
O=C1CCC[C@@H]2Cc3nc4ccc(Cl)cc4cc3[C@@H]3CCN1[C@H]23	0	0	-2	1	.	.
Cc1oc2c(c(C)cc3oc(=O)c(CC(=O)N[C@@H](CCCNC(N)=O)C(=O)O)c(C)c32)c1C	-1	22*	-3	1	21*	14*	EDANS interf=>69
CCN(CC)CCNC(=O)c1cc2cc3ccc(OC)cc3nc2o1	0	24*	-4	1	76*	84*
COc1cccc(-c2cc(C(F)(F)F)c(C#N)c(=O)[nH]2)c1	-1	17*	-3	1	40*	51*
CNc1cncc(-c2cccc(OC)c2F)n1	2	37*	-2	1	35*	53*
Cc1nc(/C=C\C(=O)O)c2cc(C)oc2n1	0	13*	-6	2	20*	22*
CN1CCN(CC(=O)Nc2ccccc2[N+](=O)[O-])CC1	4	0	-5	0	.	.
CCN(CC)c1nc2ccccc2nc1C(C#N)C(=O)NCCCOC (stereo not given)	0	14*	-8	2	33*	37*
COC(=O)c1ccc2cn[nH]c2c1	2	0	-1	-1	.	.
Cc1ccc(N(C(=O)c2csnn2)C(C(=O)NC2CCCC2)c2cccnc2)cc1 (stereo not given)	8	0	-2	0	.	.
O=C(N[C@H](C(=O)N1CCC[C@H]1C(=O)NC1CCCC1)c1ccccc1)c1ccc(Cl)cc1Cl	-2	0	.	0	.	.
CCc1cc2c(=O)c(-c3nc4ccccc4n3C)coc2c(CN2CCCC(C)C2)c1O (stereo not given)	-2	8	-3	3	.	.
C/C(=N\Nc1cccc([N+](=O)[O-])c1)c1cc2ccccc2o1	-1	0	-3	2	.	.
OC[C@@H]1CN(C2CCCC2)C[C@H](n2cnc3c(NC4CC4)ncnc32)O1	-2	0	0	0	.	.
CCOc1cc(C2C(C(=O)N3CCCCC3)=C(C)NC3=C2C(=O)CCC3)cc(Br)c1O (stereo not given)	3	15*	-6	2	8	15*
O=C(C[C@@H]1CC[C@H](NC(=O)Nc2ccc(F)cc2)[C@@H](CO)O1)NCc1cccc(F)c1	-6	0	.	0	.	.
COc1ccccc1-c1cnc(C(O)c2c(C)cc(C)cc2C)[nH]1 (stereo not given)	-4	-1	0	0	.	.
CN(C)CCCNC(=O)C[C@H]1C[C@H](C(=O)N2CCCCC2)[C@@]2(C)c3[nH]c4cc(-c5ccco5)ccc4c3CCN2C1=O	-4	97*	-6	1	86*	109*
CCCCC1C(C#N)=C(C)NC2=C1C(=O)CC(C)(C)C2 (stereo not given)	-3	41*	-4	1	22*	25*
SMILES	SMARCA2 act	proKLK7 act	bovine MsrA act	MsrA inhibitor	proKLK7 act conf	EDANS-DABCYL int	others
Cc1c(C)c2c(OCC(=O)NCc3ccncc3)cc3c(c2oc1=O)CCC(C)(C)O3	1	-7	-4	1	.	.
CC1(C(=O)NS(=O)(=O)c2cccc(C#N)c2)CCN1C(=O)CCC1CCCC1 (stereo not given)	-3	-1	-3	1	.	.
CC(O)(c1cccnc1)c1nc(-c2ccc3ccccc3c2)cs1 (stereo not given)	-4	0	-1	0	.	.
N=c1c(C(=O)NCC2CCCO2)cc2c(=O)n3ccccc3nc2n1Cc1ccc(F)cc1 (stereo not given)	2	7	-1	-1	.	.
Cc1oc2c(CN3CCCC3)c(O)ccc2c(=O)c1-c1ccc(Br)cc1	-2	15*	-3	2	35*	30*	EDANS interf=>69
CC1CCN(C(=O)c2[nH]cnc2C(=O)N(C)CCO)CC1	-2	-1	.	2	.	.
CCCCNC(=O)CSc1nc(CCC)nc2ccccc12	-4	0	-2	0	.	.
CCCC(=O)Nc1ccc2nn(-c3ccc(OC)cc3)nc2c1	0	18*	-5	1	35*	-4	EDANS interf=>70
CCOC(=O)NC(=O)CSc1nc(C)cc(C)c1C#N	3	99*	-8	-2	91*	99*
CC(C)c1cc(NCCOCCO)n2c(nc3ccccc32)c1C#N	-1	54*	-1	0	52*	50*
N#CCC[C@H]1CC[C@]2(CCCN(Cc3cccc4ccccc34)C2)O1	-5	0	.	.	.	.
CC[C@@H]1C(c2cccc(C)c2)=NN(c2ccccc2)[C@H]1C(=O)N1CCOC1=O	7	41*	3	1	56*	52*
NCCNC(=O)c1c(NC(=O)c2ccccc2)sc2c1CCCC2	2	19*	-1	1	-3	-4
COC(=O)C1=C(C)N(Cc2ccc(C(F)(F)F)cc2)C(=NCc2ccccc2C(F)(F)F)NC1c1ccc(F)cc1 (stereo not given)	-3	-1	.	-2	.	.
O=C(CCN1C(=O)c2ccccc2C1=O)c1ccccc1	1	0	-5	1	.	.
CC(OC(=O)Cc1c[nH]c2ccccc12)C(=O)NC1CCCCC1C (stereo not given)	0	0	-3	-1	.	.
CN(C)c1ccc(-c2cccc3nccn23)cc1	-1	40*	-4	2	70*	60*	EDANS interf=>70
